This is an account of results in the supplement of paper PMC6555819.

Holding throughout (assay): PBM binding z-score (relative to random genomic background probes); higher = stronger binding; sequences stand for … in GC…GCGATTGACAGCGTAGAATGAAGG
Assay [1] has as its system FXR:RXRa (NR concentration 270 nM, RXRa partner concentration 90 nM). In outline:
(§1)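 For binding z-scores, the reference was random background probes on custom Agilent 4×180K protein-binding microarrays. These arrays were incubated 1 h with ligand-free nuclear receptor dimers in PBS pH 7.4, 2% milk, 0.02% Triton X-100, 1 mM DTT, 0.2 mg/mL BSA and 0.4 mg/ml salmon testes DNA. Fluorescence was scanned after antibody detection of each partner (one per run) and regression-normalized.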

Assay [2] concerns LXRa homodimer (NR concentration 270 nM). The method in brief: as §1
The test system of assay [3] is LXRb homodimer (NR concentration 270 nM). The method in brief: as §1
The subject of assay [4] is PPARa:RXRa (NR concentration 270 nM, RXRa partner concentration 90 nM). The method in brief:
as §1

The subject of assay [5] is PPARg:RXRa (NR concentration 180 nM, RXRa partner concentration 90 nM). In outline: as §1
In assay [6] the test system is PPARg:RXRa 270nM:90nM, anti-RXR (NR concentration 270 nM, RXRa partner concentration 90 nM). The method in brief:
as §1

Assay [7] deals with PPARg:RXRa 30nM:10nM, anti-RXR (NR concentration 30 nM, RXRa partner concentration 10 nM). The method in brief: as §1
Assay [8] has as its system PPARg:RXRa 90nM:30nM, anti-RXR (NR concentration 90 nM, RXRa partner concentration 30 nM). In outline: as §1
Assay [9] deals with PPARg:RXRa DBDmut IVT, anti-RXR (DBD mutation: RXRa K156A/R161A, NR concentration 270 nM, RXRa partner concentration 90 nM). The method in brief:
as §1

For assay [10], the system named is PPARg:RXRa IVT, anti-PPARg (NR concentration 270 nM, RXRa partner concentration 90 nM). The method in brief:
as §1

Assay [11] concerns PPARg DBDmut:RXRa IVT, anti-PPARg (DBD mutation: PPARg1 K132A/R137A, NR concentration 270 nM, RXRa partner concentration 90 nM). In outline: as §1
Assay [12] has as its system PPARg DBDmut IVT, anti-PPARg (DBD mutation: PPARg1 K132A/R137A, NR concentration 270 nM). In outline:
as §1

In assay [13] the test system is PPARg homodimer (NR concentration 180 nM). In outline: as §1
Assay [14] relates to PXR:RXRa (NR concentration 270 nM, RXRa partner concentration 90 nM). The method in brief: as §1
For assay [15], the system named is PXR homodimer (NR concentration 270 nM). The method in brief: as §1
The subject of assay [16] is RARa:RXR (NR concentration 270 nM, RXRa partner concentration 90 nM). The method in brief:
as §1

Assay [17] deals with RARa homodimer (NR concentration 270 nM). The method in brief: as §1
Assay [18] relates to RARb:RXRa (NR concentration 270 nM, RXRa partner concentration 90 nM). The method in brief: as §1
Assay [19] deals with RARb homodimer (NR concentration 270 nM). The method in brief:
as §1

For CGTCCAAGGTCAGCGGGTCAGTGAAAGCGACGTG, the PBM binding z-score in [1] was 5.98; in [2] it was 0.175; in [3], -0.324; in [4], 4.79; in assay [5] it was 4.41; in assay [6], 4.84. The PBM binding z-score in assay [7] was 1.19; in [8] it was 2.81; in assay [9] it was 3.12; in assay [10], 3.48; in [11], -0.302; in [12], -0.244. The PBM binding z-score was 3.27 in assay [13]; 3.9 in [14]; 1.09 in [15]; 5.13 in [16]; 1.34 in assay [17]; 5.2 in [18]. Further, the PBM binding z-score in [19] came to 4.69.
As for CACACTAGGTCACAGAGGTCAAAGTCCGTGCGTA, the PBM binding z-score is 7.16 in [1]; 8.63 in assay [2]; 2.87 in assay [3]; 6.51 in assay [4]; 9.53 in [5]; 7.9 in assay [6]. In addition, the PBM binding z-score was found to be 5.64 in assay [7]; 7.43 in assay [8]; 7.79 in assay [9]; 8.44 in [10]; 0.528 in assay [11]; 2.16 in [12]. For the same sequence, the PBM binding z-score in [13] is 4.86; in assay [14], 6.73; in assay [15], 12; in assay [16], 7.59; in [17], 3.69; in assay [18], 5.36. In assay [19], this sequence gave a PBM binding z-score of 5.86.
Take CCTTACGGGTCAAGGTTATAGCCCGGGTGGTACG: the PBM binding z-score is 5.51 in [1]; 0.231 in [2]; -0.334 in assay [3]; 4.97 in assay [4]; 4.06 in assay [5]; 4.86 in [6]. Further, the PBM binding z-score is 1.37 in assay [7]; 3.74 in assay [8]; 1.8 in assay [9]; 3.44 in [10]; -0.234 in assay [11]; -0.862 in [12]. In addition, the PBM binding z-score was 1.69 in assay [13]; 3.43 in assay [14]; 0.303 in assay [15]; 4.46 in assay [16]; 0.676 in [17]; 4.33 in assay [18]. The PBM binding z-score in assay [19] is 3.8.
For CCTAGCAGGCCAATCTAGGTCACTCAAGGCTTGA, the PBM binding z-score is 1.46 in assay [1]; 0.192 in [2]; -0.859 in assay [3]; 3.15 in assay [4]; 2.1 in assay [5]; 2.47 in [6]. Also, the PBM binding z-score in [7] is 0.115; in [8] it was 1.49; in assay [9], 5.08; in [10], 5.19; in assay [11], -0.0838; in assay [12] it was -0.865. Further, the PBM binding z-score is 0.707 in [13]; 1.51 in assay [14]; -0.261 in assay [15]; 1.37 in assay [16]; -0.161 in assay [17]; 2.02 in assay [18]. The PBM binding z-score in assay [19] came out at 2.68.
On to ATCGAAAGGTCTAAGGTGAGTATACCCACCCGAA, for which the PBM binding z-score in assay [1] is 0.614; in [2], -0.103; in assay [3], -0.0723; in assay [4], 1.52; in assay [5], 1.52; in [6], 2.08. For the same sequence, the PBM binding z-score was 0.802 in assay [7]; 1.56 in assay [8]; -0.401 in assay [9]; 1.2 in assay [10]; 0.696 in assay [11]; 0.446 in assay [12]. Also, the PBM binding z-score in assay [13] amounted to 0.384; in assay [14], 0.515; in assay [15], 0.247; in assay [16] it was 1.35; in [17] it was 0.59; in [18], 1.53. This sequence also showed a PBM binding z-score in [19] of 1.08.
As for TCTAGTTGGTCACGGAGGTCACAAACGACGGGTA, the PBM binding z-score in [1] is 2.95; in assay [2], 2.21; in assay [3] it was 0.892; in assay [5], 3.15; in assay [6] it was 3.83; in [7], 3.19. The PBM binding z-score in [8] is 3.12; in [9], 2.44; in assay [10], 3.96; in [11] it was 0.857; in assay [12], 0.878; in assay [13], 2.5. The PBM binding z-score worked out at 4.3 in assay [14]; 1.25 in [15]; 4.32 in [16]; 1.68 in assay [17]; 3.66 in [18]; 4.21 in assay [19].
In the case of CCTACTGGGCCATTCAGAGGGCATTGATCATATG, the PBM binding z-score in [1] was -0.338; in assay [2], 0.468; in assay [3], -0.759; in assay [4] it was 0.726; in assay [5], 0.602; in assay [6], 0.565. Also, the PBM binding z-score in assay [7] is -0.432; in assay [8], -0.127; in assay [9] it was 4.54; in [10], 3.43; in assay [11] it was -0.276; in [12], -0.131. The PBM binding z-score in assay [13] is 0.0332; in assay [15], -0.0942; in assay [16], 0.0322; in assay [17], -0.556; in assay [18], 1.09; in assay [19], 1.27.
As for AGTCAAAGTTGAGGACGAGGTAACGTAAAGCACG, the PBM binding z-score was 0.359 in [1]; -0.388 in [2]; -0.483 in [3]; 1.44 in assay [5]; 1.74 in [6]; 0.562 in [7]. The PBM binding z-score in assay [8] is 0.984; in assay [9], -0.189; in assay [10] it was 0.639; in assay [11], 0.307; in assay [12], -0.0552; in assay [13] it was 0.137. The PBM binding z-score is 0.261 in [14]; -0.0592 in assay [15]; 0.951 in assay [16]; 0.0325 in assay [17]; 1.46 in assay [18]; 1.01 in assay [19].
